The text below walks through data of PubChem BioAssay.

Experiment [1] in a line: optical density shifts of acrAB sulA E. coli – strain DRC41, OD650, 48 h, E. coli filamentation inducer project, primary screen (AID 1152).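 Note: E. coli MC1000 strain DRC41 lacking acrAB efflux pump and sulA.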 Particulars: higher = more signal, called active from +8 up or from −8 down.
The nature of experiment [2]: probe aLefty1 binding on compound microarray – biochemical, small-molecule microarray, 635/667 nm fluorescence, primary screen (AID 1153).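 Note: score merges spot fluorescence with signal-to-noise ratio from the scanned slide images.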 The conditions noted are these: higher = more signal.
A short description of experiment [3]: plasmodial surface anion channel blockers, osmotic lysis – cell-based, P. falciparum Indochina, OD700, 1 h, primary screen (AID 1154). Particulars: P. falciparum Indochina infected RBC osmotic lysis, higher = more signal, called active from +8 up or from −8 down.
The nature of experiment [4]: plasmodial surface anion channel blockers, osmotic lysis – cell-based, P. falciparum Indochina, OD700, 2 h, primary screen (AID 1155).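 Note: lysis reports solute entry through the parasite surface anion channel PSAC.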 The conditions noted are these: P. falciparum Indochina infected erythrocytes, higher = more signal, called active from +8 up or from −8 down.
The nature of experiment [5]: changes in parasitized red cell lysis, either direction – P. falciparum Indochina, OD700, 3 h, PSAC antagonist project, primary screen (AID 1156). Particulars: P. falciparum-infected erythrocytes, osmotic lysis, higher = more signal, called active from +8 up or from −8 down.
Experiment [6] can be described thus: plasmodial surface anion channel blockers, osmotic lysis – cell-based, P. falciparum Indochina, OD700, 18 h, primary screen (AID 1157). Particulars: P. falciparum Indochina infected erythrocytes, osmotic lysis OD700, 18 h; higher = more signal, called active from +8 up or from −8 down.
The nature of experiment [7]: S6 kinase pathway phospho-S6 level changes – cell-based, A549, cytoblot, luminescence, serum-stimulated, primary screen (AID 1158).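 Note: serum-stimulated A549 lung adenocarcinoma cells; signal is phosphorylated S6 detected by cytoblot immunostaining with HRP secondary.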 Particulars: 5 h, higher = more signal.
Experiment [8] addresses NADPH oxidase 2 (Homo sapiens) (UniProt P04839). The experiment in a line: compounds shifting NOX2 Amplex Red fluorescence – cell-based, HEK293-NOX2, PMA-stimulated, NOX inhibitor project, primary screen (AID 1159). Note: test concentration not given here. Particulars: 45 min, higher = more signal, called active from +8 up or from −8 down.
Experiment [9] has as its target NADPH oxidase 4 (Homo sapiens) (UniProt Q9NPH5). The experiment in a line: compounds shifting NOX4 Amplex Red fluorescence – cell-based, HEK293-NOX4, tetracycline-induced, NOX inhibitor project, primary screen (AID 1160). The conditions noted are these: HEK293-NOX4, Amplex Red H2O2 fluorescence, 45 min; higher = more signal, called active from +8 up or from −8 down.

Experiment [10] addresses NADPH oxidase 5 (Homo sapiens) (UniProt Q96PH1). The experiment in a line: compounds shifting NOX5 Amplex Red fluorescence – cell-based, HEK293-NOX5, NOX inhibitor project, primary screen (AID 1161). The conditions noted are these: HEK293-NOX5, ionomycin, 45 min, higher = more signal.
Experiment [11] can be described thus: compound effects on lung adenocarcinoma cell viability – A549, calcein-AM fluorescence, 48 h, basal, profiling panel (AID 1162). Note: test concentration not given here. The conditions noted are these: higher = more signal.
Experiment [12] is described as follows: compound effects on differentiated 3T3-L1 adipocyte viability – cell-based, 3T3-L1 adipocytes, calcein-AM fluorescence, 48 h, basal, profiling panel (AID 1163). Note: test concentration not given here. The conditions noted are these: 3T3-L1 adipocytes viability, higher = more signal.
Experiment [13] can be described thus: compound effects on hepatocellular carcinoma cell viability – HepG2, calcein-AM fluorescence, 48 h, basal, profiling panel (AID 1164). Note: test concentration not given here. The conditions noted are these: higher = more signal.
A short description of experiment [14]: compound effects on multiple myeloma cell viability – MM1S, calcein-AM fluorescence, 48 h, basal, profiling panel (AID 1165).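 Note: viability of MM1S multiple myeloma cells under basal unstimulated conditions; test concentration not given here.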 Particulars: higher = more signal.
The nature of experiment [15]: calcein-AM signal in unstimulated myeloma cells – cell-based, calcein-AM fluorescence, 48 h, PK04 Diversity Set, profiling panel (AID 1166).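 Note: cells grown under basal conditions without added stimulus; test concentration not given here.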 Particulars: RPMI8226 myeloma viability, higher = more signal.
Experiment [16] is described as follows: JC-1 mitochondrial signal, unstimulated HepG2 cells – cell-based, JC-1 fluorescence, 24 h, 100 nL compound, profiling panel (AID 1167). Note: test concentration not given here. Particulars: HepG2 mitochondrial potential, higher = more signal.
The nature of experiment [17]: JC-1 mitochondrial signal, unstimulated adipocytes – cell-based, JC-1 fluorescence, 3T3-L1 adipocytes, 24 h, 100 nL compound, profiling panel (AID 1168). Note: test concentration not given here. Particulars: JC-1 mitochondrial fluorescence, higher = more signal, called active from +8 up or from −8 down.
Experiment [18] can be described thus: JC-1 mitochondrial signal, unstimulated myeloma cells – cell-based, JC-1 fluorescence, RPMI8226, 24 h, 100 nL compound, profiling panel (AID 1169). Note: test concentration not given here. Particulars: JC-1 mitochondrial potential fluorescence, higher = more signal.
Experiment [19] in a line: JC-1 mitochondrial signal, unstimulated MM1S myeloma – cell-based, JC-1 fluorescence, 24 h, 100 nL compound, profiling panel (AID 1170). Note: test concentration not given here. Particulars: MM1S mitochondrial potential, higher = more signal.
A short description of experiment [20]: resazurin metabolic signal in A549 cells – cell-based, resazurin fluorescence, 24 h, PK04 Diversity Set, profiling panel (AID 1171). Note: test concentration not given here. The conditions noted are these: A549 viability, higher = more signal, called active from +8 up or from −8 down. For orientation: Alamar Blue is a resazurin reagent that responds to reducing activity.

Active and inactive are the calls of the source.

Sequence of NADPH oxidase 2 (Homo sapiens) (P04839 whole entry, looked up): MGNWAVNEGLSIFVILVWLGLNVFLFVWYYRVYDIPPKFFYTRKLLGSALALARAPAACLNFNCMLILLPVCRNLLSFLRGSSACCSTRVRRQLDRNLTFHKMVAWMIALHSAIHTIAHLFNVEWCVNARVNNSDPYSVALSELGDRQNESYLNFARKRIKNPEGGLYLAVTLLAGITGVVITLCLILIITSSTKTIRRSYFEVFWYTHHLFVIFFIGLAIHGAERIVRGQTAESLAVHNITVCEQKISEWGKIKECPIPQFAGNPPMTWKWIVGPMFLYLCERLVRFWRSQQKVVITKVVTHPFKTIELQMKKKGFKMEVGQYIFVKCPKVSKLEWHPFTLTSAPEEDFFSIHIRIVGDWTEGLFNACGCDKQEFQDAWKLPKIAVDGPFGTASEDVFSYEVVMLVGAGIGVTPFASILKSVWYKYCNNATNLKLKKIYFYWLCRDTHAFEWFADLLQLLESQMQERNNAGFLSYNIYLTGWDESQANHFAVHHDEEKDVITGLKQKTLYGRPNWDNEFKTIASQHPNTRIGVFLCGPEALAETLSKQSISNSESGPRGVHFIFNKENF
Sequence of NADPH oxidase 5 (Homo sapiens) (Q96PH1 whole entry, looked up): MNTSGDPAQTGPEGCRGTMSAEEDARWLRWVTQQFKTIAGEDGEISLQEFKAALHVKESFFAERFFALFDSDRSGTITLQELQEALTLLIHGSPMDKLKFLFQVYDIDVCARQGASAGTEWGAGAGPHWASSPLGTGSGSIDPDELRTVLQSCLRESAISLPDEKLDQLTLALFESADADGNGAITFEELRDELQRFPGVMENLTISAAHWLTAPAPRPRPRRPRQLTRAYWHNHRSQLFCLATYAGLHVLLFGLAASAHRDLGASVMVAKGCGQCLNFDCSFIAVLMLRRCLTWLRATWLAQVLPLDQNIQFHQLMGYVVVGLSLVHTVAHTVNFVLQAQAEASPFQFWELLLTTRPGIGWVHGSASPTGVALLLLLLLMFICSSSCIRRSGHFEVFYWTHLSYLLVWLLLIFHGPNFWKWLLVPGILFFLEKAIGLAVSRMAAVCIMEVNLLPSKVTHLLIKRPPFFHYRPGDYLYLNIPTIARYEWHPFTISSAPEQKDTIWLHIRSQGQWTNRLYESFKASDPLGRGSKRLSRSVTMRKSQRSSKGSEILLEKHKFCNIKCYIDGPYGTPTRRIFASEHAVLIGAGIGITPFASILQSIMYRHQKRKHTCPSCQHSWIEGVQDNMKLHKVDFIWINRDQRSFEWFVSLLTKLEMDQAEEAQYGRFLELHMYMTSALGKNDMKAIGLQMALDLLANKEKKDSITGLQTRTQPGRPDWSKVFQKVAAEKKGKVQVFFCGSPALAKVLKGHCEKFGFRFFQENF
Sequence of NADPH oxidase 4 (Homo sapiens) (Q9NPH5 whole entry, looked up): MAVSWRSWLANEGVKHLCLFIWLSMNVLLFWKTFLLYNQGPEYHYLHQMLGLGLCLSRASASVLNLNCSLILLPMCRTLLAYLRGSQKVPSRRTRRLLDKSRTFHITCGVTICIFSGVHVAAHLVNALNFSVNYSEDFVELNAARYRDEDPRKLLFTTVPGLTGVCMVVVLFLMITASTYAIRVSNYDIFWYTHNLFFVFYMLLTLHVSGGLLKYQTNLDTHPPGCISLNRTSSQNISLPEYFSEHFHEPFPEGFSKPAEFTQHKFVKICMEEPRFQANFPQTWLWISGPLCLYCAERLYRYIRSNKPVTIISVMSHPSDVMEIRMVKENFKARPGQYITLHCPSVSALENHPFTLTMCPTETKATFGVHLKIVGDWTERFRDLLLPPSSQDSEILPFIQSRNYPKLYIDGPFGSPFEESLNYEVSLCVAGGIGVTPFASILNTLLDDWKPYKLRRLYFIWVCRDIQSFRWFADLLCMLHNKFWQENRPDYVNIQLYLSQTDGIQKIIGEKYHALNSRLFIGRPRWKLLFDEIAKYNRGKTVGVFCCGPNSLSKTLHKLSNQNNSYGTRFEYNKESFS

Turning to `COC(=O)[C@@H]1CC[C@H](C)[C@@H](c2ccc(C)cc2)N1C(=O)c1ccc(C=NOC(C)CN2CCCCc3nc(C)c(C)cc32)cc1` (stereo not given in full), the z-score in experiment [1] is 0.173 (inactive); in experiment [3] it was 1.21 (inactive); in [4] it was 0.369 (inactive); in [5], 1.03 (inactive); in [6], 0.367 (inactive); in experiment [7] it was -0.122. Further, the z-score in [8] was -0.202 (inactive); in experiment [9], -1.62 (inactive); in experiment [10], 0.64; in [11] it was -1.19; in experiment [12] it was -0.0501; in experiment [13], -2.59. In addition, the z-score is -2.73 in experiment [14]; -4 in experiment [15]; -0.414 in [16]; -1.72 (inactive) in experiment [17]; -1.16 in experiment [18]; -1.54 in [19]. Further, in [20], the z-score is 2.21 (inactive). The same compound yielded a composite z-score in experiment [2] of -0.0449.
Consider `CCc1cccc(NC(=O)O[C@H]2[C@H](OC(=O)Nc3ccc4c(c3)OCO4)[C@@H](OC(=O)Nc3ccc4c(c3)OCO4)[C@@H](OC)O[C@@H]2CO)c1`, for which the z-score was 0.861 (inactive) in [1]; 7.56 (inactive) in experiment [3]; 1.22 (inactive) in [4]; 1.37 (inactive) in experiment [5]; 0.495 (inactive) in [6]; 0.19 in experiment [7]. In addition, the z-score is -3.12 (inactive) in experiment [8]; -0.812 (inactive) in [9]; -1.87 in [10]; -1.1 in experiment [11]; 0.29 in experiment [12]; -1.66 in [13]. In addition, the z-score in experiment [14] is -1.33; in [15], -0.976; in [16], 0.0535; in [17] it was 0.892 (inactive); in [18] it was -0.806; in experiment [19] it was -0.503. Moreover, the z-score in experiment [20] is 0.735 (inactive). This compound showed a composite z-score in [2] of 1.01.
For the compound `CCOC(=O)[C@H](Cc1ccccc1)NC(=O)CCC1CC(OC(=O)NCc2ccc3c(c2)OCO3)CC2(CCCC(COC(=O)NCC(c3ccccc3)c3ccccc3)O2)O1` (stereo not given in full), the z-score in [1] is 1.13 (inactive); in experiment [3], 13.8 (active); in [4] it was 4.29 (inactive); in experiment [5] it was 0.394 (inactive); in experiment [6], 1.3 (inactive); in experiment [7], 0.0394. Moreover, the z-score in experiment [8] was -0.742 (inactive); in experiment [9], 0.406 (inactive); in experiment [10], 0.491; in experiment [11] it was 1.85; in experiment [12], -0.683; in experiment [13], -0.538. Further, the z-score is -3.38 in experiment [14]; -3.61 in [15]; 1.37 in experiment [16]; -0.717 (inactive) in experiment [17]; -0.77 in [18]; -1.95 in [19]. Also, the z-score in [20] is 0.174 (inactive). The composite z-score in experiment [2] is -0.0046.
Consider `COc1ccc(O[C@H]2C=C[C@@H](c3ccccc3)O[C@@H]2COC(=O)N2CCCCC2)cc1`, for which the z-score in experiment [1] was 0.309 (inactive); in [3] it was 2 (inactive); in experiment [4], -0.213 (inactive); in experiment [5], -0.0257 (inactive); in [6], -0.169 (inactive); in [7] it was -0.428. For the same compound, the z-score in experiment [8] was -0.138 (inactive); in [9] it was 0.334 (inactive); in experiment [10], -1.71; in experiment [11], -0.0152; in experiment [12], -0.303; in [13], 0.0678. Besides, the z-score was -0.979 in [14]; -1.22 in [15]; 1.23 in [16]; -0.0796 (inactive) in experiment [17]; -0.358 in experiment [18]; 0.125 in experiment [19]. The z-score in experiment [20] was 1.57 (inactive). Also, in [2], the composite z-score amounted to 0.174.
In the case of `COc1ccccc1CN1C(=O)c2ccccc2[C@@]2(Cc3ccccc3N(C(C)C)C2=O)[C@@H]1c1ccc(CO)cc1`, the z-score in experiment [1] was 1.74 (inactive); in [3], 0.0937 (inactive); in [4] it was -0.756 (inactive); in experiment [5], -0.964 (inactive); in experiment [6], -0.876 (inactive); in experiment [7], 1.79. Besides, the z-score in experiment [8] is -0.437 (inactive); in experiment [9], 0.215 (inactive); in experiment [10], 1.04; in experiment [11], 0.212; in experiment [12] it was 0.423; in [13] it was 1.29. Further, the z-score in [14] was -0.19; in experiment [15] it was 0.931; in experiment [16], 0.881; in experiment [17], 0.576 (inactive); in experiment [18], 0.563; in experiment [19] it was 0.374. The z-score in experiment [20] is -1.64 (inactive). This compound had a composite z-score in experiment [2] of 0.0371.
